HCV inh = qHTS Assay for Inhibitors of Hepatitis C Virus (HCV); Huh7.5.1 HCVcc-Cre infection, luciferase reporter, 44 h; 340,000 compounds, 3.4% hits; Potency, µM (titrated, usually from 41.8 µM), actives largely listed as inhibitors
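Antiviral activity was scored by luciferase reporter output from cells infected with HCVcc-Cre (~0.5 moi) in presence of compound, 44 h infection period, cells seeded 1,000/well 4 h prior.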
SARS PLpro yeast = qHTS of Yeast-based Assay for SARS-CoV PLP. S. cerevisiae expressing SARS-CoV PLpro, growth rescue. Potency, µM (top dose mostly 32.9 µM), actives largely listed as activators. 330,000 compounds, 0.19% hits. AID 485353, 2010; calls by dose curve; note: nearly all actives have a fitted effect of over 55% in size
Pf growth 48h = Primary qHTS for delayed death inhibitors of the malarial parasite plastid, 48 hour incubation | P. falciparum luciferase growth in erythrocytes, 48 h | Potency, µM (top dose mostly 28.7 µM), usual class: inhibitors | 310,000 compounds, 5.9% hits | AID 504832, 2011
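Read-out is firefly luciferase luminescence from an integrated reporter in P. falciparum, so falling signal marks reduced parasite growth. Infected erythrocytes were at 2% hematocrit and 0.1% parasitemia (final) in Albumax-supplemented RPMI 1640.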
NS1 function inh = qHTS Assay for Inhibitors of Influenza NS1 Protein Function; Potency, µM (series often up to 46.1 µM); 270,000 compounds, 0.4% hits; AID 2326, 2010; calls by dose curve; note: actives are rising curves; nearly all actives have a fitted effect of over 50% in size
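Read-out: OD600 growth recovery of NS1-expressing budding yeast. Cells grown overnight at 30C in -URA glucose medium, washed, resuspended and diluted 1:100 in 2% galactose assay medium, pH 6.0. Same strain lacking NS1 served as positive control.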
Pf growth 96h = Primary qHTS for delayed death inhibitors of the malarial parasite plastid, 96 hour incubation; AID 504834, 2011; Potency, µM (highest dose often 28.7 µM), most hits filed as inhibitors; P. falciparum luciferase reporter growth, 96 h; 320,000 compounds, 6.9% hits
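Infected RBCs, 2% Hct / 0.05% parasitemia final; luciferase-reporter P. falciparum; cpd 96 h, 37 C, 5% CO2; luciferase detection reagent; luminescence.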
AMA1 RON2 block = qHTS for Inhibitors of AMA1-RON; Towards Development of Antimalarial Drug Lead: Primary Screen; Plasmodium falciparum AMA1 (3D7) - RON2 peptide interaction; AlphaScreen AMA1-biotinylated RON2 peptide binding; Potency, µM (top dose mostly 58.2 µM), actives largely listed as inhibitors; 360,000 compounds, 0.2% hits; note: nearly all actives have a fitted effect of over 45% in size
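AMA1 (3D7) with his tag at 25 nM final met compounds first, then biotinylated RON2 peptide at 25 nM; detection used donor plus acceptor beads, 10 µg/mL apiece, read by AlphaScreen after 30 min at room temperature.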
Hits are given with their value; . = inactive; ? = inconclusive; / = no result given; ! = a repeat was not active; [ ] = remark or other dose. Rows were chosen to be rich in hits. Some 12% of all compounds tested hit in one or more screens of this group. Unless noted, calls come from the whole dose curve; as a rule, active = well fitted curve in the direction sought with a large enough effect; inconclusive = small, poorly fitted or top-dose-only effect, or another doubt; inactive = no such curve, though single readings can be large; an effect the other way counts as inactive or inconclusive.

SMILES	HCV inh	SARS PLpro yeast	Pf growth 48h	NS1 function inh	Pf growth 96h	AMA1 RON2 block
CCN1CCN(S(=O)(=O)c2ccc(Cl)c(C(=O)N(C)C3CCCCC3)c2)CC1	/	/	/	/	/	.
O=C(NCC1CCCO1)c1ccc2c(=O)n(CC3CCCO3)c(=S)[nH]c2c1 (centres undefined)	.	.	.	.	?	.
O=C(CCn1cccc1)NCc1ccccc1	.	.	.	.	8.28µM	.
CCN(CC)S(=O)(=O)c1cccc(N2CC(O)=C(c3ccccc3)C2=N)c1	.	.	2.6µM	.	2.6µM	.
CN(Cc1ccccc1)C1CCCN(C(=O)c2ccc(Cl)s2)C1 (centres undefined)	.	.	.	.	?	.
Cc1cccc(NC(=O)NC2CCCCCCC2)c1	.	.	.	.	.	.
C=C(C(=O)Oc1c(C(C)(C)C)cccc1C(C)(C)C)c1ccccc1	.	.	.	/	.	.
O=C(N/N=C/c1ccc(-c2cccc([N+](=O)[O-])c2)o1)c1ccccc1O	.	.	?	/	.	.
Cc1cc(C(=O)Nc2cccc(S(=O)(=O)N3CCCC3)c2)c2ccccc2n1	?	.	?	/	?	.
CC(C)NC(=O)C(=O)NNC(=O)CCc1ccccc1	.	.	.	.	?	.
O=C(Nc1ccccc1)c1ccc(F)c(S(=O)(=O)N2CCOCC2)c1	.	.	?	.	?	.
Cc1cccc(NC(=O)c2cc(S(=O)(=O)N3CCOCC3)cn2C)c1C	.	.	.	.	6.57µM	.
CN1CCN(C(=O)COCc2cc(-c3ccc4c(c3)OCO4)on2)CC1	.	.	.	.	.	.
CCc1nc2ccccc2n1CC(=O)Nc1cc(C)on1	?	.	.	/	4.65µM	.
CCSC1=N/C(=C/c2ccsc2)C(=O)N1c1ccccc1	?	.	.	.	7.38µM	.
COc1ccc2cc3[n+](cc2c1OC)CCc1cc2c(cc1-3)OCO2	?	.	0.23µM	.	0.15µM	.
CCOC(=O)C1=C(C)c2ccccc2OC1(C(=O)OCC)C(C)C (centres undefined)	.	.	/	/	/	.
COc1ccc(CN2C(=O)c3ccc(C(=O)O)cc3C2=O)cc1	.	.	/	.	9.3µM	.
O=C(N/N=C/c1ccc(-c2cccc(C(F)(F)F)c2)o1)c1ccccc1O	.	.	8.3µM	.	.	.
O=C(NCCN1CCCC1)c1ccc(Cn2c(=S)[nH]c3ccc(Br)cc3c2=O)cc1	?	.	?	/	.	.
COC(=O)c1ccccc1NC(=O)CN1CCC(C(=O)c2ccc3c(c2)OCCO3)CC1	?	.	.	.	1.47µM	.
COc1ccc(CN(C(=O)/C=C/C(=O)c2ccc(OC)cc2O)C(C(=O)NC2CCCCC2)c2ccncc2)cc1 (centres undefined)	.	.	11.7µM	.	.	.
CNc1cc(N2CCN(S(=O)(=O)N(C)C)CC2)ccc1[N+](=O)[O-]	.	.	.[5.75 µM]	/	.	.
C/C(=N\NC(=O)c1ccoc1C)c1cccc2ccccc12	?	.	?	.	.	.
O=C(c1cc(F)ccc1F)C1CCCN(C(=O)c2ccc(F)cc2Cl)C1 (centres undefined)	?	.	.	.	1.17µM	.
SMILES	HCV inh	SARS PLpro yeast	Pf growth 48h	NS1 function inh	Pf growth 96h	AMA1 RON2 block
CCCCCn1c(CN(C)Cc2ccccc2)nc2c1c(=O)n(C)c(=O)n2C	14µM!	.	?	.	.[5.75 µM]	?
CC1CCN(C(C)C(=O)Nc2ccccc2-c2ccccc2)CC1 (centres undefined)	.	.	.	.	.	?
COc1ccc(NC(=O)[C@@H]2CC=C[C@@H]3CCN(Cc4ccc(Cl)c(Cl)c4)C(=O)[C@@H]32)cc1	0.562µM	/	/	/	/	.
Cc1cc(Cl)ccc1NC(=O)CN1CCN(C(=O)c2ccco2)CC1	.	.	10.4µM	.	.	.
COc1ccc(C2CC(c3cccs3)=NN2C(=O)CSc2nc(=O)n3ccc(C)cc3n2)cc1 (centres undefined)	?	.	11.7µM	/	?	.
COc1ccc(CNC(=O)C2CCC(CNc3nc(=S)[nH]c4ccccc34)CC2)cc1 (centres undefined)	/	.	.	.	.	/
Cc1ccc(-n2nnnc2Sc2nc([N+](=O)[O-])nn2C)cc1	.	.	4.1µM	.	.	.
CN(C)C(=S)SCCn1c(N)nc(N(C)C)nc1=O	.	.	.	.	.	.
Cc1cc(NC(=O)c2cc(-c3ccc(C)c(C)c3)nc3ccccc23)no1	?	.	0.83µM	.	0.74µM	.
CCSc1nc2ccccc2n1C(=O)/C=C\c1ccc(OC)c(OC)c1	14.1µM	.	?	.	?	.
CCCCNC(=O)Cn1nc(Cc2ccncc2)c2ccccc2c1=O	.	.	.	.	9.3µM	.
CCc1ccccc1NC(=O)CNC(=O)c1cn(Cc2ccccc2)nc1-c1cccnc1	.	.	?	/	5.86µM	.[11.6 µM]
CSCCC(NS(=O)(=O)c1ccccc1F)C(=O)NCCCn1nc(C)cc1C (centres undefined)	.	.	.	/	.	.
C[C@H](CO)N1C[C@H](C)[C@@H](CN(C)C(=O)NC2CCCCC2)Oc2ccc(NC(=O)C3CC3)cc2C1=O	.	/	/	/	/	.
CCOc1ccc(S(=O)(=O)N2CCN(C(=O)CCOc3ccccc3C)CC2)cc1	?	.	10.4µM	/	?	.
CCC(C)Sc1ccc(-c2nc3ccc(C)cn3c2NCc2ccccc2)cc1OC (centres undefined)	3.98µM	.	3.7µM	/	4.65µM	.
O=C(O)CN1CCN(Cc2ccc(Cl)cc2)C1=O	.[0.335 µM]	.	.	.	.	.
C/C(=N\NC(=O)C(c1ccccc1)c1ccccc1)c1ccccn1	11.2µM	.	2.33µM	.	2.33µM	.
CC1=[N+](C)c2c(ccc3cccnc23)C1(C)C	?	.	?	.	.	.
COc1ccc(-n2c(SC)nnc2-c2c[nH]c3ccccc23)cc1	.	.	/	.	?	.
CCOc1cccnc1Sc1ccccc1	.	/	/	/	/	.
N=c1c2c(n(Cc3ccc([N+](=O)[O-])cc3)c3c1CCC3)CCCC2	.	.	?	/	10µM	.
C[C@H](CO)N1C[C@H](C)[C@@H](CN(C)C(=O)C2CCOCC2)Oc2ncc(Br)cc2C1=O	/	/	/	/	/	.
OCC1O[C@@H](O[C@@H]2C(CO)OC(O)C(O)C2O)C(O)C(O)C1O (some centres undefined)	/	/	.	/	.	/
Cc1ccc(OCc2ccc(C(=O)Nc3c(C)nn(Cc4c(F)c(F)c(F)c(F)c4F)c3C)o2)c([N+](=O)[O-])c1	16µM	.	?	.	?	.
COc1cc(C(=O)OCC(=O)NCc2ccc(F)cc2)cc(NC(=O)c2cccs2)c1OC	.	.	?	.	.	.
COc1ccccc1C1c2[nH]c3ccccc3c2C[C@H]2C(=O)N(C3CCN(Cc4ccccc4)CC3)CC(=O)N12 (some centres undefined)	?	.	1.9µM	.	1.5µM	.
CC(=O)Nc1cccc(Cn2cccn2)c1	.	.	.	.	13µM	/
Cc1cc(C)n(-c2nc3ccccc3c(=O)n2OCC#N)n1	?	.	1.31µM	.	0.37µM	.
